This is a sample that favours compounds with a hit; in the whole collection about 3.8% have one here.
Nrf2 ARE act: activators of Nrf2 (ARE) signaling | AREc32 ARE-luciferase reporter (MCF7-derived line), luminescence, 24 h | Potency, µM (doses to about 46.1 µM), for the others: at the top dose activation, usual class: activators | actives 0.31% (n = 410,000) | AID 624171; further: % of control where 0% means no effect; nearly all actives have a fitted effect of over 65% in size
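Nrf2 activation is followed as ARE-luciferase induction in the AREc32 line after one day of compound treatment; luminescence is read with Steady-Glo.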
ELG1 repair inh: ELG1-dependent DNA repair inhibition | actives 2.3% (n = 330,000) | AID 504467 | HEK293T ELG1-luciferase reporter, luminescence, 16 h; DNA damage induced by 5-fluorouridine | Potency, µM (doses to about 46.1 µM), without a hit: top-dose activity change, negative = inhibition, usual class: inhibitors; further: on the % scale 0 is the no-effect control and ±100 the full control effect; nearly all actives have a fitted effect of over 55% in size
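HEK293T cells expressing luciferase-tagged ELG1 (2,000/well) received 5-Fluorouridine plus compound or DMSO for 16 hr at 37 °C. Luciferase was read by ONE-Glo luminescence after 30 min at room temperature.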
Nrf2 inh: Nrf2 pathway inhibition; actives 2.1% (n = 360,000); A549 ARE-Fluc reporter, luciferase luminescence, 18-24 h; Potency, µM (top dose mostly 46 µM), without a hit: top-dose activity change, negative = inhibition, most hits filed as inhibitors; further: on the % scale 0 is the no-effect control and ±100 the full control effect; nearly all actives have a fitted effect of over 60% in size
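A549 ARE_Fluc cells (5000/well, 5% FBS OPTI-MEM) pre-incubated 2 h, then treated with compounds 18-24 h at 37C/5% CO2 in concentration-response. CellTiter-Fluor viability read first; BugLite luciferase luminescence after 15 min at room temperature gives Nrf2 activity.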
IDH1 R132H inh: inhibitors of human mutant IDH1 R132H; AID 602179; Potency, µM (doses to about 76.6 µM), for the others: at the top dose activity change, negative = inhibition, most hits filed as inhibitors; O75874; IDH1-R132H enzyme, NADPH consumption, diaphorase/resazurin fluorescence; actives 0.093% (n = 390,000); further: on the % scale 0 is the no-effect control and ±100 the full control effect; nearly all actives have a fitted effect of over 65% in size
Target sequence (O75874 whole entry R132H, stated change not applied): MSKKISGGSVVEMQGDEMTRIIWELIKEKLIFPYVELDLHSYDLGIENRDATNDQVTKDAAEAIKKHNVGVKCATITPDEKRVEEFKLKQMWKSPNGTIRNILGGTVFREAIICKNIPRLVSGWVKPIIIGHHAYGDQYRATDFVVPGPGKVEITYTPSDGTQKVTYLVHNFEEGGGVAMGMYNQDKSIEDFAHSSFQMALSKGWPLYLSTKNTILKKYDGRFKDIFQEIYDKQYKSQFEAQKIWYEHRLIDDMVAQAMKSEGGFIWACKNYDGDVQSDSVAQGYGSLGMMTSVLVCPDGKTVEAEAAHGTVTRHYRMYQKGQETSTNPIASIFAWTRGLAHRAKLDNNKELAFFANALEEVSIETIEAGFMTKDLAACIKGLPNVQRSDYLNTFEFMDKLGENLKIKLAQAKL
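IDH1-R132H (0.5 ug/mL) preincubated 30 min with compound, then NADPH (0.016 mM) and alpha-KG (2 mM) added; 80 min at RT, pH 7.5. Remaining NADPH coupled via diaphorase/resazurin to fluorescence (540/590 nm); concentration-response curves normalized to no-enzyme control.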
A549 tox-1: kills or reduces viability of A549 cells in Nrf2 counter-screen; AID 504648; Potency, µM (series often up to 46 µM), for inactives: top-dose activity change, negative = cytotoxicity, actives largely listed as inhibitors; A549 ARE-Fluc cells, CellTiter-Fluor viability, 18-24 h; actives 0.16% (n = 390,000); further: on the % scale 0 is the no-effect control and ±100 the full control effect
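Cytotoxicity counterscreen: CellTiter-Fluor fluorescence was measured in A549 ARE_Fluc cells after 18-24 h of compound exposure in a concentration series. The subsequent BugLite luminescent read reports ARE-luciferase activity.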
FLuc enzyme inh: firefly luciferase inhibition, Nrf2 hit validation; shares compounds with Nrf2 inh; purified firefly luciferase, luminescence inhibition; Potency, µM (top dose mostly 57.5 µM), for inactives: at the top dose activity change, negative = inhibition, actives largely listed as inhibitors; actives 4% (n = 1,400); further: on the % scale 0 is the no-effect control and ±100 the full control effect; nearly all actives have a fitted effect of over 65% in size
A549 tox-2: A549 cytotoxicity, Nrf2 inhibitor counterscreen. shares compounds with Nrf2 inh. A549 ARE-Fluc cells, cytotoxicity counterscreen. Potency, µM (titrated, usually from 46.1 µM), without a hit: at the top dose activity change, negative = cytotoxicity, actives largely listed as inhibitors. actives 2% (n = 1,400);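 further: cells exposed to compounds for 18 to 24 hours; on the % scale 0 is the no-effect control and ±100 the full control effect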
Nrf2 ARE inh: confirmation of Nrf2 inhibitors in A549 ARE reporter cells. actives 74% (n = 1,400). Potency, µM (highest dose often 46.1 µM), without a hit: top-dose activity change, negative = inhibition, actives largely listed as inhibitors. A549 ARE-firefly luciferase reporter, luminescence. shares compounds with Nrf2 inh; further: on the % scale 0 is the no-effect control and ±100 the full control effect; nearly all actives have a fitted effect of over 65% in size
* = called active by the depositor; ? = inconclusive; / = not tested or not shown; [ ] = remark or other dose. The call rests on the fitted dose curve; in most records, active means well fitted curve in the direction sought with a large enough effect; inconclusive means small, poorly fitted or top-dose-only effect, or another doubt; inactive means no such curve, though single readings can be large; an effect the other way counts as inactive or inconclusive. Potency means the concentration at half of the fitted maximal effect.

SMILES	Nrf2 ARE act	ELG1 repair inh	Nrf2 inh	IDH1 R132H inh	A549 tox-1	FLuc enzyme inh	A549 tox-2	Nrf2 ARE inh
Cc1ccc(C)c(OCc2ccc(C(=O)Nc3ccc([N+](=O)[O-])cn3)o2)c1	0%	-12%	2.9µM*	4%	-3%	3%	-3%	5.2µM*
O=C(Cn1cnc2cc([N+](=O)[O-])ccc2c1=O)Nc1cccc2ccccc12	1%	-9%	-17%	2%	1%	/	/	/
CCCC(C)NC(=O)COc1ccc(Sc2ccc(OCC(=O)NC(C)CCC)cc2)cc1 (stereo not drawn)	-1%	-5%	3.7µM*	4%	0%	4%	0%	/
COc1cccc(C2c3c(ncn(Cc4cccs4)c3=N)Oc3ccc4ccccc4c32)c1 (stereo not drawn)	/	/	-3%	/	-3%	/	/	/
CC(/C=N\NC(=O)Cn1c(C)nc2ccccc21)=C\c1ccccc1	13%	3%	8.2µM*	3%	-19%	-2%	-18%	7.3µM*
CCN(CC)c1cc2c(cc1F)c(=O)c(S(=O)(=O)c1ccc(OC)cc1)cn2Cc1ccccc1	0%	/	12%	-13%	13%	/	/	/
COc1ccc(CNC(=O)c2cccc(N3CCCS3(=O)=O)c2)cc1OC	-1%	/	2.6µM*	9%	-10%	-1%	-1%	?
Cc1ccc(S(=O)(=O)Nc2cccc3ccc[n+](C)c23)cc1	/	/	-6%	/	-7%	/	/	/
COc1ccc(S(=O)(=O)NCC(c2ccco2)N2CCN(c3ccc(F)cc3)CC2)cc1 (stereo not drawn)	4%	/	/	-1%	-11%	/	/	/
CC(=O)Nc1ccc(NC(=O)c2c(-c3ccccc3)noc2C)cn1	2%	2%	7.3µM*	-14%	-1%	3%	-8%	9.2µM*
O=C(COc1ccc(S(=O)(=O)NC2CCCCC2)cc1)N1CCN(c2cccc(Cl)c2)CC1	1%	?	5.8µM*	7%	?	-1%	-17%	9.2µM*
CCn1c(C(=O)Nc2cc(C)cc(C)c2)cc2sc(Cl)cc21	3%	/	?	12%	?	/	/	/
CC12CCC(=O)C=C1CCC1C2C(O)CC2(C)C1CCC2(O)C(=O)CO (stereo not drawn)	0%	21%	0.12µM*	6%	-9%	-1%	-5%	0.092µM*
Cc1nc2ccccc2n1Cc1ccc(Br)cc1	2%	/	?	3%	1%	-21%	3%	?
O=C(O)CSc1cc(NS(=O)(=O)c2ccc(Br)cc2)c2ccccc2c1O	0%	15µM*	2.3µM*	14%	-16%	12µM*	-4%	-8%
CSCCC(NS(=O)(=O)c1ccc2c(c1)OCCO2)C(=O)N(C)Cc1ccc(C)cc1 (stereo not drawn)	8%	-22%	?	8%	-11%	/	/	/
CCN(CC)S(=O)(=O)c1cc(NC(=O)Cc2ccc(S(=O)(=O)N3CCOCC3)s2)ccc1Cl	0%	/	1.3µM*	-13%	?	-12%	-24%	6.5µM*
Cc1cccc(C)c1Nc1sc(C(=O)c2ccccc2)c(N)c1C(=O)Nc1ccc(F)cc1	5%	/	/	-21%	-12%	/	/	/
Cc1ccc(C(=O)c2sc(Nc3ccccc3)c(S(=O)(=O)c3ccccc3)c2N)c(C)c1	1%	/	/	-1%	-1%	/	/	/
CCn1ncc(/C=C/C(=O)Nc2c(C)nn(Cc3ccc(Cl)cc3Cl)c2C)c1C	8%	-24%	5.8µM*	5%	?	-10%	-23%	/
Nc1ccc(NC(=O)c2ccco2)c(Cl)c1	0%	?	20%	2%	8%	/	/	/
O=S(=O)(c1cnc2ccccc2c1)N1CCN(c2nc(-c3cccs3)nc3ccccc23)CC1	/	/	0%	/	14%	/	/	/
Cc1ccc(CN2CCNC(=O)C2CC(=O)NCCCn2nnc3ccccc32)cc1 (stereo not drawn)	0%	/	/	0%	/	/	/	/
Nc1cc(=O)nc(SCC(=O)Nc2ccc(F)cc2)n1CCc1ccccc1	6%	/	14%	19%	-6%	/	/	/
Cc1ccc(C(=O)/C=C\Nc2ccc(C)c(C)c2)cc1	2%	?	?	2%	-5%	/	/	/
SMILES	Nrf2 ARE act	ELG1 repair inh	Nrf2 inh	IDH1 R132H inh	A549 tox-1	FLuc enzyme inh	A549 tox-2	Nrf2 ARE inh
O=C(Oc1cccnc1)c1ccc([N+](=O)[O-])cc1Cl	-1%	17%	1µM*	-7%	5%	4%	?	/
O=c1[nH]c(=O)n(Cc2ccco2)c2c1C(C(F)(F)F)(C(F)(F)F)N=C(c1ccc(F)cc1)N2	0%	-6%	4.1µM*	-2%	-29%	3%	-23%	2.9µM*
Cc1ccccc1NS(=O)(=O)c1cc(C(=O)NCCSC2CCCCC2)ccc1C	2%	?	?	-1%	-9%	/	/	/
CC[n+]1c(/C=C2\Sc3ccccc3N2C)ccc2cccc(C)c21	-1%	?	3.7µM*	3%	?	-14%	6.5µM*	2.6µM*
FC(F)Oc1ccc(NC(=S)NCc2ccccc2)cc1	2%	9%	5%	2%	10%	/	/	/
COc1ccc(-c2c(C)nn3c(N4CCC(C(=O)NCCN(C)C)CC4)cc(C)nc23)cc1OC	-1%	8%	5%	0%	?	/	/	/
O=C(Nc1ccncc1)c1cccc(S(=O)(=O)N2CCc3ccccc32)c1	3%	?	8.2µM*	-3%	-20%	0%	-12%	7.3µM*
CC[n+]1ccccc1/C=C1\Sc2ccc(C)cc2N1C	2%	2.1µM*	6.5µM*	8%	?	1%	-28%	2.9µM*
CC(C)(C)C(=O)Nc1cccc(C(=O)OCc2cc(=O)n3nc(C4CCCCC4)sc3n2)c1	1%	/	/	14%	1%	/	/	/
CC12Cc3ccc4ccccc4c3C=C1C[N+](C)(C)C2 (stereo not drawn)	-1%	-11%	1.3µM*	-2%	-19%	0%	-7%	18µM*
